CYP2C19 inh = human CYP2C19 inhibition; 96,000 tested, 21% active; AID 778; CYP2C19 Supersomes, luciferin-H EGE luminescence, 30 min; inhibition, % at 5 µM;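 active means CYP2C19 inhibition above a set limit at 5 µM in the primary screen, cut at about 50% in these data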
Cav3 T inh = blocks human Cav3.2 T-type calcium channel; Cav3.2-expressing cells, Fluo-4 calcium fluorescence FDSS; hits give low values; B-score at 10 µM; 100,000 tested, 4% active; AID 449739;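 active means single-dose well whose peak fluorescence ratio is a statistical outlier from its plate by either plate-standardised score or position-corrected B-score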
CYP2C9 inh = blocks human cytochrome P450 2C9; CYP2C9 Supersomes, luciferin-H conversion, luminescence; inhibition, % at 5 µM; 96,000 tested, 20% active;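 active means blocking of liver enzyme CYP2C9 beyond about 50% at 5 µM, limit read from the data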
Target sequence (P11712 whole entry, looked up): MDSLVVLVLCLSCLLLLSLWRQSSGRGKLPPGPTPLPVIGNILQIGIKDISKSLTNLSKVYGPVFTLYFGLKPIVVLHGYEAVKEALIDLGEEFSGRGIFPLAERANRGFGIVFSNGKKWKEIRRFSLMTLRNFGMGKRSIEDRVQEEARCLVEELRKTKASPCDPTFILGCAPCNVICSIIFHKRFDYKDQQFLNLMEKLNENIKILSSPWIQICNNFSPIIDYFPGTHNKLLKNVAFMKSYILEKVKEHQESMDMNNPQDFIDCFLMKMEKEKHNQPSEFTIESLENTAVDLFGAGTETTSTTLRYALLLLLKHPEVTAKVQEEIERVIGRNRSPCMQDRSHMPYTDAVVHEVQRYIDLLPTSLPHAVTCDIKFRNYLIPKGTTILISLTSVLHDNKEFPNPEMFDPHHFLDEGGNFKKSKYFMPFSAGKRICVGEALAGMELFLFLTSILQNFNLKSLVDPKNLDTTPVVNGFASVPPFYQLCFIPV
CYP2C9 act = activators of human CYP2C9 | P11712 | recombinant CYP2C9, luciferin-H conversion, luminescence; hits give high values; factor 1 = untreated enzyme, 0 = blocked | activation factor at 5 µM | 96,000 tested, 1.4% active;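 active means activation factor of 2 or more for CYP2C9 at a 5 µM dose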
CYP2C19 act = increases human CYP2C19 enzyme activity | P33261 | activation factor at 5 µM | 96,000 tested, under 10 active | recombinant CYP2C19, luciferin-H EGE luminescence; hits give high values; 0 = fully inhibited enzyme, 1 = untreated enzyme;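 active means activation factor of at least 2 at 5 µM in the primary screen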
Of the large screens only hits and unclear results are named; the others gave an inactive call. A selection: hits, their analogues and other compounds. The true share with any hit is near 27%.

CCOCC(=O)Nc1cccc(C(=O)OCC)c1	none
CC(C)Sc1nc(C(F)(F)F)cc(=O)n1-c1ccccc1	none
COCCNC(=O)CS(=O)Cc1nc(-c2ccc(Cl)cc2)oc1C (stereo not given)	none (no result: Cav3 T inh)
CC1CCN(c2cc(=O)n(C3CCCCC3)c(=O)[nH]2)CC1	none
Cc1ccc(-c2nnc(C)c(N3CCOCC3)n2)cc1	none
O=C(COc1cccc2cccnc12)N1CCc2ccccc2C1	CYP2C19 inh 87.9, CYP2C9 act 3.2
O=C(Cn1cc(C(F)(F)F)ccc1=O)N1CCN(S(=O)(=O)c2ccc(Cl)cc2)CC1	none
CCOC(=O)c1sc2nccc(N(C)C)c2c1N=CNOC	CYP2C9 inh 50
COc1ccc(C(=O)NN)cc1COc1ccc(Br)cc1	CYP2C19 inh 96, CYP2C9 inh 50
CC(C)(C)c1ccc(Oc2cccc(C3CC(=O)C(C4NCCc5ccccc54)C(=O)C3n3cncn3)c2)cc1 (stereo not given)	none
CCOC(=O)CCSc1nc2c(c(C(F)(F)F)c1C#N)CCC2	CYP2C19 inh 78, CYP2C9 inh 67
CC(C)(C)OC(=O)N1Cc2ccccc2C[C@H]1C(=O)O	none
Nn1c(CSc2nc3ccccc3o2)nnc1CSc1nc2ccccc2o1	CYP2C19 inh 72, CYP2C9 inh 66
O=C(COc1cccc(NC(=O)c2cccc([N+](=O)[O-])c2)c1)c1ccc(Br)cc1	CYP2C9 inh 66
O=C(CSc1nnc(-c2ccccc2)o1)Nc1ccccc1F	CYP2C19 inh 57
CC(C)(C)c1ccc(C2=CC(c3ccccc3)n3ncnc3N2)cc1 (stereo not given)	none (no result: CYP2C19 inh, CYP2C9 inh, CYP2C9 act, CYP2C19 act)
O=C(Cc1ccccc1)NC(=S)Nc1cccc(C(F)(F)F)c1	none (no result: Cav3 T inh)
O=C(Nc1cccc(F)c1)C1CCN(C(=O)c2ccccc2Cl)CC1	none
O=C(Nc1ccc2nn(-c3ccccc3)nc2c1)c1ccc2c(c1)OCCO2	CYP2C19 inh 59, CYP2C9 inh 56
O=C(CCN1CCN(Cc2ccccc2)CC1)Nc1cccc(Cl)c1	CYP2C9 inh 54.1
CN(CC(=O)N1CCN(c2ccccc2F)CC1)S(=O)(=O)c1cnc[nH]1	CYP2C19 inh 99, CYP2C9 inh 100
CCOC(=O)c1sc(C)c2c1NC(c1ccc(Cl)cc1)NC2=O (stereo not given)	CYP2C9 inh 53
CCOC(=O)c1c(NC(=O)c2cccs2)sc(C)c1CC	none (no result: Cav3 T inh)
CCOC(=O)N1CCN(c2cc(=O)n(-c3ccc(Br)cc3)c(=O)[nH]2)CC1	none
O=C(Cc1ccc(-n2cccc2)cc1)N1CCc2ccccc21	CYP2C19 inh 58.6
O=C1C2CCCN2C(c2ccc(F)c(F)c2)N1c1cccc(Cl)c1 (stereo not given)	CYP2C19 inh 50
CCNC(=S)NCCN1CCCCC1	none
Cc1cccc(C)c1NC(=S)N/N=C/c1ccc(OCCC(C)C)cc1	CYP2C9 inh 61.7
CCOc1ccc(Br)cc1S(=O)(=O)Nc1ccccc1N1CCOCC1	CYP2C19 inh 78, CYP2C9 inh 55
Cc1cccc(-c2nc(CS(=O)CC(=O)N3CCN(C)CC3)c(C)o2)c1 (stereo not given)	none
COP(=O)(/C=C/c1ccccc1)C(O)c1ccc(F)cc1 (stereo not given)	none
Cc1ccc(Cn2ccc(NC(=O)c3cc4nc5c(c(C(F)(F)F)n4n3)CCc3ccccc3-5)n2)cc1	CYP2C9 inh 71
COc1ccc(-c2nnc3ccc(SCC(=O)N4CCCCC4)nn23)cc1OC	none
NC(=O)c1ccc(NC(=O)CSC2=Nc3ccccc3C3CC=NN23)cc1 (stereo not given)	none
COC(=O)CN(c1ccc(F)cc1)S(=O)(=O)c1ccccc1	none
CC(C)N(C(=O)CSc1nc2ccccc2n1Cc1ccccc1)C(C)C	none (no result: CYP2C19 inh, CYP2C9 inh, CYP2C9 act, CYP2C19 act)
CCOC(=O)C(C)S(=O)(=O)c1ccc(C(F)(F)F)cn1 (stereo not given)	CYP2C19 inh 54
CCOc1ccc(CCN2C(=O)CCC2(C)C(=O)NC(C)CC)cc1OCC (stereo not given)	none
c1ccc2c(c1)CCCN2Cc1nnnn1C1CCCC1	CYP2C19 inh 95.9, CYP2C9 inh 59.2
CCSC1=C(C#N)C(c2ccccc2Cl)C(C(=O)c2cccs2)C(O)(C(F)(F)F)N1 (stereo not given)	Cav3 T inh -9.2
CC(=O)NC(CCS(C)(=O)=O)C(=O)Nc1ccc(C)c(F)c1 (stereo not given)	none
Cc1ccccc1S(=O)(=O)Cc1ccc(C(=O)NC(C)c2ccc3c(c2)OCCO3)o1 (stereo not given)	CYP2C19 inh 98.7, CYP2C9 inh 98.5

High-throughput results deposited in PubChem by several laboratories.
